From PubChem BioAssay come the findings set out here.

Values joined by “and” are separate entries in the source; they are usually repeats but may differ in a detail not shown here. Equal values may be shown once. Inconclusive results are not listed. Active and inactive are the calls of the source.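 Rule for the calls, unless noted: active = compounds whose cell count with miR-34 switched on is under 0.7 times the count with it off; inactive = the rest.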

A short description of assay [1]: JHH-DIPG-1 glioma cell viability, MIPE5.0 library, CellTiter-Glo luminescence, qHTS (AID 1347067; cut-off not given, nearly all actives have AC50 up to about 26 µM;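 note: cells exposed to compound for 48 hours before readout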). As to conditions: JHH-DIPG-1 glioma viability, CellTiter-Glo ATP luminescence.
The nature of assay [2]: growth inhibition of DIPG cells – cell-based, MIPE5.0 library, qHTS (AID 1347068; cut-off not given, nearly all actives have IC50 up to about 30 µM). As to conditions: SU-DIPG-XXV viability. (In qHTS, concentration-response curves come from the screen itself.)
The nature of assay [3]: growth inhibition of DIPG cells – cell-based, MIPE4.0 library, CellTiter-Glo luminescence, qHTS (AID 1347066; cut-off not given, nearly all actives have AC50 up to about 30 µM;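 note: cells exposed to compound for 48 hours before readout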). As to conditions: SU-DIPG-VI viability, CellTiter-Glo ATP luminescence.
Assay [4] in a line: MELAS cybrid and Rieske KO viability enhancers – cell-based, MELAS cybrids, Rieske KO mouse fibroblasts, CellTiter-Glo, primary screen (AID 1508586;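 active = mean z-score across replicates of 1.96 or higher in either the MELAS or the Rieske mutant cell line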;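 note: z relative to plate mean and SD of compound and empty wells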). Conditions: low glucose. On the technique in general: ATP-based viability assays read luminescence as a measure of living cells.
A short description of assay [5]: viability loss with induced miR-34 in A549 – imaging, A549 dox-inducible miR-34, nuclei and caspase counts, primary screen (AID 1347080). Conditions: A549 miR-34 inducible, Hoechst nuclei count, 48 h.
The nature of assay [6]: compounds altering HSF1 focus formation in cells – imaging, Selleck Cancer Library (AID 1347162; in the data active = plate-normalised HSF1 focus index below about 0.46). As to conditions: human cells, HSF1 nuclear foci imaging, at 10 µM; SSMD: measured here: HSF1 foci SSMD mean; cell count: measured here: cell number; plate-normalised HSF1 focus index: stronger effect = lower value.
The mark [7] stands for this setting: MELAS cybrid survival, CellTiter-Glo 48 h, stronger effect = higher value.
Where [8] appears, read: Rieske KO mouse fibroblast survival, CellTiter-Glo 72 h.
Setting [9] is: stronger effect = lower value, cell number ratio, induced over uninduced.
The mark [10] stands for this setting: measured here: relative caspase fold change +Dox/-Dox.
Where [11] appears, read: measured here: total cells with miR-34 induction, stronger effect = lower value.
[12] abbreviates: measured here: total cells without miR-34 induction.

For `CCCCC(=O)O[C@]1(C(=O)CO)[C@@H](C)C[C@H]2[C@@H]3CCC4=CC(=O)C=C[C@]4(C)[C@@]3(F)[C@@H](O)C[C@@]21C`, the compound was classed as inactive in assay [1] and in assay [2].
What is called AC50 is the concentration at which the activity in the assay is half-maximal. Regarding `CN1CCN(CCCN2c3ccccc3Sc3ccc(Cl)cc32)CC1`, in assay [3], the AC50 was 16.6 µM (active). Moreover, the z-score in assay [4] (setting [7]) was -0.995 (inactive); in assay [4] (setting [8]), -0.206.
Turning to `COc1cc(C)c(Cc2cnc(N)nc2N)cc1OC`, the fold change in assay [5] (setting [9]) was 0.944 (inactive); in assay [5] (setting [10]) it was 1.06. In addition, the cell count in assay [5] (setting [11]) turned out to be 9440; in assay [5] (setting [12]) it was 10000.
Taken in the same sequence, the figures for `CC(=O)Nc1c(I)cc(I)c(C(=O)O)c1I` were 0.913 (inactive), 2.27, 12100 and 13200.
Consider `Nc1nc(F)nc2c1ncn2[C@@H]1O[C@H](CO)[C@@H](O)[C@@H]1O`, for which the result in assay [1] was inactive. Moreover, the fold change was 1.1 (inactive) and 1.04 (inactive) in assay [5] (setting [9]); 0.763 and 0.78 in assay [5] (setting [10]). Also, the cell count was 2060 and 1630 in assay [5] (setting [11]); 1870 and 1560 in assay [5] (setting [12]); 6840 in assay [6]. In assay [6], this compound showed an SSMD of 0.111. Further, in assay [6], the plate-normalised HSF1 focus index was 1.01 (inactive). Moreover, the z-score in assay [4] (setting [7]) was 4.36 (active); in assay [4] (setting [8]) it was 1.07.
On to `CCCCCC(C)N` (centres undefined), for which the fold change is 0.893 (inactive) in assay [5] (setting [9]) and 1.93 in assay [5] (setting [10]). Also, the cell count in assay [5] (setting [11]) came to 11000; in assay [5] (setting [12]), 12400.
For the compound `O=C1CC2(CCCC2)CC(=O)N1CCNCC1COc2ccccc2O1` (centres undefined), the fold change was 0.839 (inactive) and 0.901 (inactive) in assay [5] (setting [9]); 1.72 and 0.868 in assay [5] (setting [10]). The cell count is 8960 and 8470 in assay [5] (setting [11]); 10700 and 9400 in assay [5] (setting [12]).
For the compound `CCN(CC)CC1CCCCN1CC(=O)N1c2ccccc2C(=O)Nc2cccnc21` (centres undefined), the fold change in assay [5] (setting [9]) is 0.915 (inactive) and 0.926 (inactive); in assay [5] (setting [10]) it was 1.68 and 0.696. For the same compound, the cell count in assay [5] (setting [11]) was 10100 and 9240; in assay [5] (setting [12]), 11000 and 9980.
For the compound `O=C(O)CCCCC1CCSS1` (centres undefined), the values for the fold change in assay [5] (setting [9]) and in assay [5] (setting [10]) were 1.15 (inactive) and 0.668, respectively. Further, the cell count came to 6920 in assay [5] (setting [11]) and 6020 in assay [5] (setting [12]).
For `C=Cc1c(C)c2cc3[nH]c(cc4nc(cc5nc(cc1[nH]2)C(C)=C5CCC(=O)O)C(CCC(=O)O)=C4C)c(C)c3C=C`, in that order: 1.04 (inactive), 1.36, 9230 and 8840.
For the compound `CC(Cc1ccccc1)(NC(=O)CN)c1ccccc1` (centres undefined), the fold change was 0.999 (inactive) and 0.923 (inactive) in assay [5] (setting [9]); 2.09 and 0.645 in assay [5] (setting [10]). The cell count in assay [5] (setting [11]) is 9240 and 8260; in assay [5] (setting [12]) it was 9260 and 8950.
With `Oc1c(I)cc(I)c2cccnc12`, the values for the fold change in assay [5] (setting [9]) and in assay [5] (setting [10]) were 0.894 (inactive) and 1.48, respectively. Moreover, the results for the cell count in assay [5] (setting [11]) and in assay [5] (setting [12]) were 10900 and 12200, respectively.
Consider `NC(=O)c1ccc([N+](=O)[O-])cc1Cl`, for which the fold change in assay [5] (setting [9]) is 0.897 (inactive); in assay [5] (setting [10]), 3.38. In addition, the figures for the cell count in assay [5] (setting [11]) and in assay [5] (setting [12]) were 11800 and 13200, respectively.
As for `NCC1CCC(C(=O)Oc2ccc(CCC(=O)O)cc2)CC1` (centres undefined), the fold change in assay [5] (setting [9]) was 0.97 (inactive); in assay [5] (setting [10]) it was 1.97. Also, the cell count in assay [5] (setting [11]) worked out at 9870; in assay [5] (setting [12]), 10200.
Turning to `C=CCc1ccc(O)c(OC)c1`, the fold change in assay [5] (setting [9]) is 0.949 (inactive); in assay [5] (setting [10]), 0.583. Further, the results for the cell count in assay [5] (setting [11]) and in assay [5] (setting [12]) were 11000 and 11600, respectively.
With `OCc1ccccc1O`, the results for the fold change in assay [5] (setting [9]) and in assay [5] (setting [10]) were 0.861 (inactive) and 4.19, respectively. Moreover, the cell count in assay [5] (setting [11]) stood at 10600; in assay [5] (setting [12]) it was 12400.
In the case of `C=C[C@@]1(C)CC(=O)[C@]2(O)[C@@]3(C)[C@@H](O)CCC(C)(C)[C@@H]3[C@H](O)[C@H](OC(C)=O)[C@@]2(C)O1`, the fold change in assay [5] (setting [9]) is 0.943 (inactive); in assay [5] (setting [10]), 1.09. Besides, the cell count in assay [5] (setting [11]) was found to be 9780; in assay [5] (setting [12]), 10400.
In the case of `CC1(C)S[C@@H]2[C@H](NC(=O)C(C(=O)O)c3ccccc3)C(=O)N2[C@H]1C(=O)O` (some centres undefined), the fold change in assay [5] (setting [9]) was 0.874 (inactive); in assay [5] (setting [10]) it was 0.602. Also, the cell count in assay [5] (setting [11]) was 11000; in assay [5] (setting [12]) it was 12600.
As for `CN1CCN(c2cc3c(cc2F)c(=O)c(C(=O)O)cn3-c2ccc(F)cc2)CC1`, the results for the fold change in assay [5] (setting [9]) and in assay [5] (setting [10]) were 0.87 (inactive) and 0.995, respectively. Further, the cell count in assay [5] (setting [11]) came out at 6840; in assay [5] (setting [12]), 7860.
